# Screens as filed in PubChem BioAssay.
# Shown are actives, neighbours in structure and some others; about 3.7% of the full set was active somewhere.
# tim23-1 inh: growth inhibitors of tim23-1 mutant yeast | S. cerevisiae tim23-1 growth, BacTiter-Glo luminescence, 24 h | inhibition, % at 20 µM | 330,000 compounds, 1.3% hits | AID 463212;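 active = growth inhibition of the mutant yeast at or above 50%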;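 also: temperature-sensitive mutant grown at 25 °C; plate controls were DMSO-treated mutant yeast for no effect and medium wells lacking yeast for full effect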
# TIM10 inh: TIM10 yeast growth inhibition; S. cerevisiae TIM10 strain growth, BacTiter-Glo luminescence, 24 h; inhibition, % at 10 µM; 330,000 compounds, 1.4% hits; AID 463195;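 active = inhibition of 40% or more at the single tested concentration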;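 also: wild-type TIM10 isogenic control strain grown at permissive 25 °C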
# PfHsp90 set2: reduces growth (ATP signal) of yeast expressing P. falciparum Hsp90; S. cerevisiae expressing PfHsp90, BacTiter-Glo ATP, 48 h; yeast lacking PDR1 and PDR3 efflux regulators; inhibition, % at 9.4 µM; 310,000 compounds, 0.32% hits;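 active = every replicate shows inhibition above about 80%, whatever the replicate mean, limit read from the data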;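 also: 0% = DMSO neutral controls and 100% = 20 µM radicicol positive controls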
# tim10-1 inh: inhibits growth of tim10-1 mutant yeast | S. cerevisiae tim10-1 ts strain growth, BacTiter-Glo, 24 h | AID 463190 | inhibition, % at 20 µM | 330,000 compounds, 2.2% hits;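 active = inhibition of at least 40%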;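 also: mutant grown at 25 °C; 0% = DMSO wells with yeast and 100% = wells holding no yeast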
# NLRP3 yeast inh: inhibitors of NALP3 inflammasome in yeast | Yeast reconstituted NLRP3/ASC/caspase-1, beta-gal luminescence, 24 h | inhibition, % at 10 µM | 330,000 compounds, 0.39% hits | AID 2825;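 active = inhibition of 50% or more; inactive = inhibition below 50%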;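 also: plate controls were induced DMSO wells for no effect and uninduced yeast grown without galactose for full effect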
# NALP3 yeast conf: NALP3 inhibition confirmation in yeast; shares compounds with NLRP3 yeast inh; yeast expressing human NALP3, luminescence; inhibition, % at 10 µM; 1,300 compounds, 81% hits; AID 435006; in the data active = inhibition above about 48%
# Casp1-ASC yeast: counter-screen for NALP3 inhibitors: yeast caspase-1-ASC; shares compounds with NLRP3 yeast inh; yeast expressing Caspase-1-ASC, luminescence counter screen; inhibition, % at 10 µM; 1,000 compounds, 66% hits
# NALP3 yeast rt: yeast NALP3 inhibition, confirmed on retest | shares compounds with NLRP3 yeast inh | yeast expressing human NALP3, luminescence read-out | 1,000 compounds, 53% hits | inhibition, % at 10 µM | AID 488794
# * = called active by the depositor; nt = no result given. Rule as the data show it, unless noted: active = inhibition above about 50%; inactive = the rest.
SMILES,tim23-1 inh,TIM10 inh,PfHsp90 set2,tim10-1 inh,NLRP3 yeast inh,NALP3 yeast conf,Casp1-ASC yeast,NALP3 yeast rt
FC(F)(F)c1cccc(-c2nc3nc(Cl)c(Cl)nc3[nH]2)c1,5.4,6.8,-11.2,-7.7,60.6*,97.4*,42.0,45.4
CC(C)COc1ccc(CSCCNC(=S)Nc2ccccc2)cc1,29.7,31.0,-38.5,31.6,53.2*,80.4*,58.0*,41.2
CCOc1cc(C=O)ccc1OCCSc1ccc(Cl)cc1,29.7,7.8,1.7,-2.8,53.5*,47.6*,57.5*,34.9
CCOC(=O)Cc1csc(NC(=O)c2ccc(Br)s2)n1,27.7,6.3,nt,-27.4,66.9*,76.2*,nt,nt
CC(C)CCn1c(O)c(N=NC(=O)Cn2ccc(C(F)(F)F)n2)c2ccccc21,6.6,-0.7,-19.2,6.4,3.7,nt,nt,nt
CCCCCC(=O)N1CCN(CCN=CC2=C(O)CC(c3cccs3)CC2=O)CC1 (stereo not given),7.5,16.4,-21.8,11.8,50.6*,64.8*,54.9*,44.2
Cc1cccc2cc(COC(=O)C(C)(C)C)c(=O)[nH]c12,2.8,9.7,24.2,6.2,14.3,nt,nt,nt
COC(=O)CCC(=O)OC1(C)C(=O)C2=COC(c3ccc(OC)cc3)=CC2=C(Br)C1=O (stereo not given),25.7,-2.1,nt,8.6,20.7,nt,nt,nt
CN(C)/C=C/C(=O)c1ccc(Oc2ccccc2)cc1,33.2,12.7,101.2*,21.3,24.9,nt,nt,nt
O=C(NCC(=O)N1CCN(c2ccccc2O)CC1)c1ccccc1,-4.8,-24.3,15.8,-16.5,8.6,nt,nt,nt
Cc1[nH]c2c(C)cccc2c1CCNC(=O)C1CCCCC1C(=O)OCC(F)(F)F (stereo not given),26.5,14.5,20.0,22.0,72.2*,-7.0,nt,nt
CCN(CC)S(=O)(=O)c1cc(OC)c(Cl)cc1Cl,11.0,-15.8,12.1,-20.9,54.7*,64.4*,52.8*,50.0*
CCOc1ccccc1Nc1ncnc2ccc(Br)cc12,13.1,5.7,-5.2,12.4,0.6,nt,nt,nt
OCCCCC#Cc1c(-c2ccsc2)sc2ccccc12,39.2,14.0,-111.7,32.9,15.5,nt,nt,nt
CCOc1ccccc1NC(=O)c1cc(S(=O)(=O)NCc2ccco2)ccc1F,15.0,17.2,-32.6,22.6,-0.4,nt,nt,nt
O=C(Cn1c2ccc(F)cc2c2nc3n(c(=O)c21)CCS3)Nc1ccccc1C(F)(F)F,1.3,7.4,-26.6,36.5,4.6,nt,nt,nt
Cc1cc2nc(N3C(=O)CNC3=S)sc2cc1C,26.5,26.2,10.9,11.6,68.9*,82.3*,nt,nt
Cn1c(/C=C/N(Cc2ccccc2)c2ccccc2)c([N+](=O)[O-])c(=O)n(C)c1=O,15.2,13.0,-12.3,22.3,-116.9,-22.0,nt,nt
CCOc1ccc(OCCC(=O)N(CCC(C)C)c2c(N)n(Cc3ccccc3)c(=O)[nH]c2=O)cc1,-7.2,-2.1,-4.9,4.5,-12.2,nt,nt,nt
CCOc1ccc(C(=O)CC(Sc2ccc(C)cc2)C(=O)O)cc1 (stereo not given),26.0,8.9,-4.7,20.4,11.2,nt,nt,nt
COc1ccc(NCc2ccc([N+](=O)[O-])s2)c(OC)c1,nt,nt,-0.7,nt,nt,nt,nt,nt
C(=N\Nc1nncc2ccccc12)/c1ccccn1,48.8,17.4,-5.3,-22.5,17.7,nt,nt,nt
CCOC(=O)C1=C(N)N2C(=O)C(C)SC2=C(C(=O)OCC)C1c1ccccc1 (stereo not given),22.3,5.2,-11.8,16.5,15.1,nt,nt,nt
COc1ccc(N(C(=O)/C=C/c2ccc(OC)c(OC)c2)C2=CC3CCC(C2)N3C)cc1 (stereo not given),2.8,11.7,-11.1,-6.3,0.7,nt,nt,nt
COC(=O)CN(c1ccc(C)cc1)S(=O)(=O)c1ccc(F)cc1,13.8,0.7,-5.6,20.3,58.0*,55.3*,nt,nt
SMILES,tim23-1 inh,TIM10 inh,PfHsp90 set2,tim10-1 inh,NLRP3 yeast inh,NALP3 yeast conf,Casp1-ASC yeast,NALP3 yeast rt
Cc1ccc(S(=O)(=O)c2ncccc2[N+](=O)[O-])cc1,27.1,-16.5,23.2,36.2,57.9*,68.7*,67.9*,57.9*
C=CCOc1ccc(/C=C/C(C)=N\O)cc1,25.9,-8.8,-41.3,2.6,58.8*,67.5*,60.3*,46.9
O=C(CCN1C(=O)/C(=C\c2ccccc2)SC1=S)N1CCOCC1,12.3,18.7,30.1,16.6,14.6,nt,nt,nt
C[C@]12CCC3C(CC[C@H]4CC(O)CC[C@]34C)C1CC/C2=N/NC(=O)c1ccncc1 (stereo not given in full),8.1,-17.4,3.1,-18.0,56.4*,80.5*,55.1*,44.4
N#C/C(=N\Nc1ccc(Cl)cc1)C(=O)c1ccccc1,22.1,-9.9,-13.8,28.5,54.7*,59.2*,73.5*,84.2*
Oc1ccccc1N=N/C(=N/Nc1ccccc1O)c1ccccc1,-1.4,7.6,18.8,-2.4,17.6,nt,nt,nt
FC(F)(F)c1ccc(Cl)c(NC2=NCCCCC2)c1,-6.8,2.9,7.5,1.7,0.4,nt,nt,nt
O=C1c2ccsc2SCCN1Cc1ccccc1,10.8,-8.1,11.5,25.8,58.0*,42.8,48.3,47.0
CCOC(=O)N1CCC(N(C(=O)Nc2ccc(CC)cc2)C(C)CC)CC1 (stereo not given),19.5,10.6,-10.1,12.0,14.0,nt,nt,nt
CCCCc1c(C)c(C#N)c2[nH]c3ccccc3n2c1=O,15.4,9.9,4.0,19.5,58.2*,78.3*,-1.2,19.7
CCCCc1ccc(-c2nc(N)n[nH]2)cc1,29.4,25.1,-52.2,36.2,54.2*,78.1*,94.7*,85.2*
COc1ccc(C(=O)N/C(=C\c2cn(C)c3ccccc23)C(=O)NCCCN2CCOCC2)cc1OC,-8.3,1.7,-20.3,-2.5,7.4,nt,nt,nt
CC1(C)[C@@H](O)CC[C@]2(C)C3C(O)C=C4[C@H]5C[C@@](C)(C(=O)O)CC[C@]5(C)CC[C@]4(C)[C@]3(C)CC[C@@H]12 (stereo not given in full),8.4,7.9,nt,9.6,60.1*,70.3*,nt,nt
COc1cccc2c1-c1c(O)cccc1C2=O,17.3,-17.7,2.0,-2.3,22.4,nt,nt,nt
N#Cc1ccc(C(=O)OCCCc2cc3ccccc3c(=O)o2)cc1,14.8,-26.1,12.2,-27.5,65.6*,61.2*,60.8*,63.1*
CCN1C/C(=C/c2cccc([N+](=O)[O-])c2)C(=O)/C(=C/c2cccc([N+](=O)[O-])c2)C1,nt,nt,101.9*,nt,nt,nt,nt,nt
O=C(/C=C(\c1ccccc1)n1cncn1)c1ccccc1,17.8,6.4,8.9,27.4,8.6,nt,nt,nt
CCN(CCc1ccccc1)c1ccc2c(c1)C1CC2CCN1C(=O)OCc1ccccc1 (stereo not given),nt,nt,-0.4,nt,nt,nt,nt,nt
COC(=O)C1=C(C)N(c2cccc(C(C)=O)c2)C(=O)C1,6.8,5.6,nt,19.0,3.0,nt,nt,nt
CC(C)Cc1nc(SCc2cccnc2)c2c(=O)n(C)c(=O)n(C)c2n1,34.8,-0.7,29.5,13.2,59.8*,63.6*,57.0*,42.2
